High-throughput results from PubChem.
HP1b chromo inh: inhibitors of HP1-beta chromodomain binding to methylated histone tails | P83916 | AlphaScreen HP1-beta / biotin-H3K9me3 peptide binding | Potency, µM (series often up to 114 µM), for the others: at the top dose activity change, negative = inhibition, hits mostly inhibitors | hit rate 0.56% among 390,000; note: nearly all actives have a fitted effect of over 70% in size
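HP1-beta protein (50 nM final) preincubated 30 min at room temperature with biotinylated H3(1-18)K9me3 peptide (50 nM) in PBS pH 7.4, 0.01% Tween-20, then compound added for 30 min. AlphaScreen streptavidin donor/nickel chelate acceptor beads (10 ug/mL final), 30 min dark, luminescence read.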
JMJD2A Tudor: blocks the human JMJD2A Tudor domain; O75164; AlphaScreen JMJD2A-Tudor / H3K4me3 peptide binding; Potency, µM (top dose mostly 114 µM), for the others: at the top dose activity change, negative = inhibition, actives largely listed as inhibitors; hit rate 4.4% among 390,000; note: % is set by controls: 0 for no effect and ±100 for the full control effect; nearly all actives have a fitted effect of over 50% in size
BAZ2B block: inhibitors of human BAZ2B bromodomain | AlphaScreen BAZ2B-H3K14Ac peptide displacement | Potency, µM (titrated, usually from 114 µM), without a hit: at the highest dose activity change, negative = inhibition, hits mostly inhibitors | hit rate 4.4% among 360,000; note: % is set by controls: 0 for no effect and ±100 for the full control effect; nearly all actives have a fitted effect of over 60% in size
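Inhibition is scored as reduced AlphaScreen emission. The BAZ2B/b-H3(5-23)K14Ac complex (50 nM each) in PBS pH 7.4, 0.01% Tween-20 meets compound (up to 110 uM) for 30 min at RT before bead addition.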
G9a inh: inhibitors of human histone lysine methyltransferase G9a; hit rate 8.8% among 350,000; Q96KQ7; Potency, µM (highest dose often 102 µM), for inactives: at the top dose activity, negative = inhibition, usual class: inhibitors; G9a H3K9 monomethylation, AlphaScreen, 2 h; note: % is set by controls: 0 for no effect and ±100 for the full control effect; nearly all actives have a fitted effect of over 75% in size
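G9a (20 nM) preincubated 15 min RT with compounds, then 500 nM biotinylated H3K9 peptide and 20 uM SAM added; 2 h RT reaction. Monomethyl-H3K9 product detected by AlphaScreen with anti-H3K9me1 antibody, streptavidin donor and anti-rabbit IgG acceptor beads.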
Sfp PPTase inh: inhibitors of Bacillus subtilis Sfp phosphopantetheinyl transferase. Q9F4F7. Biochemical Sfp PPTase activity, qHTS. Potency, µM, without a hit: largest response in the series, negative = inhibition, actives largely listed as inhibitors. hit rate 3.5% among 310,000. AID 1490;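 note: the enzyme is Sfp with the accession as filed and its product quenches rhodamine fluorescence; 0% = enzyme reaction without inhibitor and -100% = no enzyme wells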
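Fluorescence-quenching assay with 15 nM Sfp, 5 uM rhodamine-CoA and 12.5 uM BHQ-2-labelled ybbR peptide in pH 7.6 Hepes/MgCl2 buffer. Enzyme was pre-incubated with compound for 15 min at room temperature. Rate was taken from the 30-min fluorescence change (525/598 nm).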
L3MBTL1 inh: inhibitors of human L3MBTL1; Q9Y468; AlphaScreen L3MBTL1–H3K9me1 peptide binding; Potency, µM (doses to about 57.1 µM), inactives show at the highest dose activity, negative = inhibition, actives largely listed as inhibitors; hit rate 0.66% among 230,000; AID 485360; note: % is set by controls: 0 for no effect and ±100 for the full control effect; nearly all actives have a fitted effect of over 60% in size
Target sequence (Q9Y468 whole entry, looked up): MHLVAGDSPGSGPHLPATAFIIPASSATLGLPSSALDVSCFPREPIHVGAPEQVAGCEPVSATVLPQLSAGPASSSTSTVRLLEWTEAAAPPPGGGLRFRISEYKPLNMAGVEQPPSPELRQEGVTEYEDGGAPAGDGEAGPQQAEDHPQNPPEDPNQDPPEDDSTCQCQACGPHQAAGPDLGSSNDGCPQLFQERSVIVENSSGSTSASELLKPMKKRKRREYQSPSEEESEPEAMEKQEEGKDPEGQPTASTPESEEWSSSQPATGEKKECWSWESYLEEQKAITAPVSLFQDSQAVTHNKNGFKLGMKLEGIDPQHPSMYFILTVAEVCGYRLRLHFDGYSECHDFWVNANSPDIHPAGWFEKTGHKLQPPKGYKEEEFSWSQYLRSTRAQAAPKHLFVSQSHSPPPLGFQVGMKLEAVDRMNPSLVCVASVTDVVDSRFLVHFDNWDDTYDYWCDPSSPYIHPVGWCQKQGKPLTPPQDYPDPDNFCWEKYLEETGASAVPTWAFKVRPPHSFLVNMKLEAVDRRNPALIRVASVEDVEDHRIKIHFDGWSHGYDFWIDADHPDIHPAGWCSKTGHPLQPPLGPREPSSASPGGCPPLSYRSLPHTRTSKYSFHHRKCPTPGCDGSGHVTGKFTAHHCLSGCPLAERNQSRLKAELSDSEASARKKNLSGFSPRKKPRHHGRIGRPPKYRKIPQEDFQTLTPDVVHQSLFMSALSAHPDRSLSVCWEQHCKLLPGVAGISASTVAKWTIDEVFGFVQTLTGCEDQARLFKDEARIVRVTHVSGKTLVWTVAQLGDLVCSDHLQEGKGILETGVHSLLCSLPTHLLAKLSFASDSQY
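Read-out is AlphaScreen signal from streptavidin donor and nickel chelate acceptor beads (10 ug/mL final each) bridging L3MBTL1 (50 nM) and biotinylated K9-monomethylated H3(1-15) peptide (75 nM), after 30 min compound exposure at room temperature.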
* hit, by the source's call; ? = inconclusive; . = no result shown; [ ] = remark or other dose. Only some compounds are listed: those with a hit (about 12% of all), similar ones and a draw of the others. Calls come from the whole dose curve; as a rule, active = well fitted curve in the direction sought with a large enough effect; inconclusive = small, poorly fitted or top-dose-only effect, or another doubt; inactive = no such curve, though single readings can be large; an effect the other way counts as inactive or inconclusive. Potency is the fitted concentration of half-maximal effect.

SMILES	HP1b chromo inh	JMJD2A Tudor	BAZ2B block	G9a inh	Sfp PPTase inh	L3MBTL1 inh
O=C(O)Cn1c(=O)c2c3c(sc2n(Cc2ccc(Cl)cc2Cl)c1=O)CCCC3	18.5%	-14.1%	-9.2%	?	-1.1%	.
Cc1ccc(C(=O)NC(=S)NCC2CCCO2)cc1Br (stereo unspecified)	5.9%	-19.4%	?	44.7µM*	-1.4%	-13.8%
CN1C/C(=C\c2ccc(N3CCOCC3)cc2)C(=O)/C(=C/c2ccc(N3CCOCC3)cc2)C1	?	?	50.1µM*	?	-18.6%	5.9%
COc1ccc(NC(=O)CSC2=Nc3ccccc3C3=NC(CC(=O)NCCc4ccccc4)C(=O)N23)cc1 (stereo unspecified)	15.4%	?	-16.8%	9.3%[59 µM]	.	.
O=C(Nc1cc(C(F)(F)F)ccc1Cl)C(Sc1cccc[n+]1[O-])c1ccccc1 (stereo unspecified)	5.7%	?	-8.8%	8.91µM*	-11.1%	9.7%
CCc1cccc(NC(=O)c2cnc(SC)nc2-c2ccccc2)c1	60.6%	15.2%	20.3%	3.5%[59 µM]	.	.
Cc1ccc(CNC(=O)c2ccc(N3CCC4(CC3)CC(c3cccc(Br)c3)=NO4)c([N+](=O)[O-])c2)cc1	6.6%	-27.5%	-21.0%	6.5%[2.33 µM]	.	-8.0%
CN(C)CCOC(=O)CC12CC3CC(C1)CC(CC(=O)OCCN(C)C)(C3)C2	23.9%	-8.2%	-36.9%	-2.9%	4.5%	-17.9%
COc1ccccc1N1CCN(Cc2cc(COC(C)C)c3cccnc3c2O)CC1	11.8%	22.4µM*	3.98µM*	-49.9%[59 µM]	.	.
CCN(CCO)c1ncnc2c1sc1nc(C(C)C)c3c(c12)CC(C)(C)OC3	5.5%	-13.5%	8.0%	-15.7%[59 µM]	13.2%	36.4%
CCOc1ccc(CNC(=O)c2ccc(CSc3nc4ccncc4n3Cc3ccc(F)cc3)cc2)cc1	28.8%	-21.5%	-12.6%	-29.7%[59 µM]	.	.
Cc1ccc2nc(-c3ccc(NC(=O)COC(=O)c4cncc(Br)c4)cc3)sc2c1	12.4%	-4.7%	-5.3%	25.1µM*	-10.1%	1.4%
COC(=O)c1ccc(-c2sc3nc(N4CCOCC4)c4c(c3c2N)CC(C)(C)OC4)o1	12.8%	-8.4%	-1.8%	-8.9%[12.7 µM]	14.5%	.
CC1CCc2c(sc(NC(=O)COc3ccccc3C(C)(C)C)c2C#N)C1 (stereo unspecified)	-5.1%	-19.0%	1.0%	10µM*	.	.
O=C(c1cccnc1)N1CCN(C(=O)c2cccc(Cl)c2)CC1	64.9%	-2.8%	2.9%	.	6.7%	-0.1%
CCCCNc1c(-c2cccc(-c3ccc(OC)cc3)c2)nc2cc(C)ccn12	-7.6%	?	.	.	.	-10.9%
CCN(CC(=O)Nc1ccc(NC(C)=O)cc1)C(=O)c1cc2ccccc2oc1=O	14.3%	-12.3%	-4.7%	-1.1%[12.7 µM]	.	0.5%
CN(C)CCCN(C(=O)c1ccc(Cl)s1)c1nc2cc3c(cc2s1)OCO3	13.2%	-19.9%	?	?	-0.6%	.
CCc1ccc(NC(=O)Cn2ncc3c(C)n(Cc4cccc(Cl)c4)c(C)c3c2=O)cc1	22.4%	-8.1%	79.4µM*	-4.6%[59 µM]	.	.
CNC(C)C#Cc1ccc2c(=O)c3c(OC)cccc3oc2c1 (stereo unspecified)	.	.	-5.7%	.	-3.3%	7.3%
CC(C)N(Cc1ccccc1)C(=S)Nc1cccnc1	13.3%	-8.0%	-7.0%	16.6%[59 µM]	16.5%	7.8%
Cc1cc(NS(=O)(=O)c2ccc(NC(=S)NC(=O)c3cccc(S(=O)(=O)N(C)C)c3)cc2)no1	0.3%	-9.2%	-18.4%	35.5µM*	-26.9%	-21.9%
CCOc1cc(C#N)c(-n2nnc3c(sc4nc(C)cc(C)c43)c2=O)cc1OCC	7.4%	-13.8%	-16.3%	15.8µM*	.	.
CCNc1ncc2nc(-c3cn(C)c4ccccc34)c(=O)n(-c3ccccc3)c2n1	.	.	.	-1.8%[0.501 µM]	15.5%	.
COc1ccc(OC)c(/C=C/C(=O)N2CCCc3ccccc32)c1	-15.2%	?	?	-10.7%[59 µM]	2.2%	.
SMILES	HP1b chromo inh	JMJD2A Tudor	BAZ2B block	G9a inh	Sfp PPTase inh	L3MBTL1 inh
Fc1cccc(Nc2ncnc3sc4c(c23)CCC4)c1	37.8%	-5.5%	6.3%	20µM*	?	18.8%
COC(=O)c1ccc(CC(=O)c2ccc(O)cc2O)o1	12.8%	-32.3%	63.1µM*	22.4µM*	-29.9%	-23.7%
O=C(Nc1nc(-c2ccccc2)cs1)c1ccc(Br)o1	?	-30.8%	-29.8%	?	25.1µM*	-0.3%
OCCNc1nc(Nc2cccc(O)c2)nc2ccccc12	12.7%	-20.7%	-32.8%	70.8µM*	-16.7%	.
CCOc1ccccc1N(C)C(=O)c1sc2nc3n(c(=O)c2c1C)CCCC3	97.3%	-21.1%	50.1µM*	?	.	.
CCOC(=O)Cc1csc(SCC(=O)Nc2nccs2)n1	21.8%	-10.3%	7.0%	50.1µM*	.	1.7%
N#Cc1ccc(C(=O)N2CCN(S(=O)(=O)c3ccc(Br)s3)CC2)cc1	40.4%	-7.5%	-13.1%	?	6.4%	?
COc1ccc2nc(SCC(=O)c3c(N)n(C4CC4)c(=O)[nH]c3=O)[nH]c2c1	48.6%	-5.7%	8.3%	7.08µM*	.	-1.2%
Fc1ccccc1N1CCN(Cc2cccnc2)CC1	?	1.58µM*	56.2µM*	28.2µM*	-4.1%	8.3%
CC(O)CSc1nc2c(c(=O)[nH]c(=O)n2C)n1Cc1ccccc1Cl (stereo unspecified)	2.0%	-13.0%	1.6%	44.7µM*	-21.0%	4.8%
O=C(CS(=O)(=O)c1ccccc1)Nc1ccccc1Br	-5.7%	?	.	.	.	.
CC(C)c1ccc(C(N)=S)cc1	-5.8%	-8.7%	?	50.1µM*	1.1%	-2.0%
CC1CCN(C(=O)COc2ccc(Nc3ccccc3)cc2)CC1	-19.6%	?	-38.8%	50.1µM*	12.1%	?
CCCCc1nc(Cl)c(CO)n1Cc1ccc(-c2ccccc2-c2nn[nH]n2)cc1	16.3%	-13.7%	-22.0%	-6.8%[12.7 µM]	8.6%	.
COc1ccc(OC)c(NC(=O)CSc2sc3c(O)cc(=O)[nH]c3c2C#N)c1	?	15.8µM*	?	?	-23.7%	.
